Test results published in PubChem BioAssay (NCATS).
Where “and” joins values, the source holds several entries; their conditions need not be identical. Equal values may be shown once. Results filed as inconclusive are left out. A call without a number means that no potency is given here. Calls of active or inactive are those of the source. Unless noted, the call rests on the fitted dose curve; in most records, active means well fitted curve in the direction sought with a large enough effect; inconclusive means small, poorly fitted or top-dose-only effect, or another doubt; inactive means no such curve, though single readings can be large; an effect the other way counts as inactive or inconclusive.

Columns and labels:
[1] = Cell Viability - H-4-II-E (AID 543);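 further: cells exposed to compound for 40 hours; nearly all actives have a fitted effect of over 35% in size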
Method in brief: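 CellTiter-Glo luminescence (intracellular ATP) measured after 40 h compound exposure at 37 °C in H-4-II-E rat hepatoma cells seeded at 1500/well. Values are AC50s fitted with the standard Hill equation.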

[2] = Cell Viability - LYMP2-001 (AID 921); further: nearly all actives have a fitted effect of over 70% in size; further: potency means the concentration at half of the fitted maximal effect
Method in brief: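 A lymphoblastoid cell line of human origin was treated with library compounds across a concentration series for 24 hours, and viable cell number was estimated from ATP-driven luciferase light output. Hill modeling gave AC50.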

[3] = MultiTox-Fluor Cytotoxicity Assay - LYMP1-001 - Live Cells (AID 947)
[4] = Cell Viability - LYMP1-003 - Assay at 40 hr (AID 964); further: series mostly up to about 92 µM; nearly all actives have a fitted effect of over 60% in size
Method in brief: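 Viability is taken as cellular ATP, read by CellTiter-Glo luminescence after 40 h of compound exposure at 37 C. Cells: human lymphoblastoid line LYMP1-003 at 2500/well; AC50 values derived by Hill-equation fitting of concentration-response data.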

[5] = Cell Viability - LYMP2-009 (AID 968); further: series mostly up to about 92 µM; nearly all actives have a fitted effect of over 55% in size
[6] = Cell Viability - LYMP2-017 (AID 972); further: nearly all actives have a fitted effect of over 55% in size; further: potency means the concentration at half of the fitted maximal effect
Method in brief: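 CellTiter-Glo luminescence (cellular ATP, 30 min RT) measured cytotoxicity after 24 hr compound treatment at 37 C. Cells were a human lymphoblastoid line, LYMP2-017, plated at 2500/well and incubated 5 hr first; concentration-response fitted with Hill equation for AC50.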

[7] = Cell Viability - LYMP2-019 (AID 973); further: nearly all actives have a fitted effect of over 55% in size
Method in brief: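 AC50 values come from Hill-equation fits of luminescent intracellular ATP (CellTiter-Glo, 30 min, room temperature) following 24 h compound exposure at 37 C. Cells: LYMP2-019 lymphoblastoid line, 2500 per well, in complete culture medium.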

[8] = Cell Viability - LYMP2-002 (AID 977); further: series mostly up to about 92 µM
Method in brief: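 In this qHTS viability screen, 2500 human lymphoblastoid cells per well receive compound for 24 hr at 37 C, and luciferase-based ATP luminescence gives the viability signal. Tetraoctylammonium bromide serves as positive control.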

[9] = Cell Viability - LYMP2-006 (AID 978); further: series mostly up to about 92 µM; nearly all actives have a fitted effect of over 60% in size
Method in brief: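 In this cytotoxicity screen, the human lymphoblastoid line grew in complete medium with test compounds for 24 hr at 37 C. Cellular ATP served as the viability signal.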

[10] = Cell Viability - LYMP2-020 (AID 986); further: series mostly up to about 92 µM; nearly all actives have a fitted effect of over 55% in size
Method in brief: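 Cytotoxicity in qHTS format: luminescent ATP readout from CellTiter-Glo after 24 h compound exposure at 37 C in complete medium. LYMP2-020 lymphoblastoid cells were seeded at 2500/well; concentration-response data fitted to the Hill equation for AC50.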

[11] = Cell Viability - LYMP2-022 (AID 987); further: nearly all actives have a fitted effect of over 55% in size; further: potency means the concentration at half of the fitted maximal effect
Method in brief: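 Cytotoxicity read as decreased cellular ATP (CellTiter-Glo luminescence, 30 min room temperature) after 24 hours compound exposure of 2500 lymphoblastoid LYMP2-022 cells/well at 37 C. Concentration-response data fitted with standard Hill equation for AC50.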

[12] = Cell Viability - LYMP2-024 (AID 988); further: nearly all actives have a fitted effect of over 60% in size; further: potency means the concentration at half of the fitted maximal effect
Method in brief: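 Cytotoxicity was taken as a decrease in ATP (CellTiter-Glo luminescence) after 24 hr compound exposure at 37 C of LYMP2-024 lymphoblastoid cells, 2500 cells/well. Concentration-response data were fitted to the Hill equation to give AC50.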

[13] = qHTS assay for small molecule antagonists of retinoid X receptor alpha signaling (AID 588546; active means well fitted inhibition curve with a large enough effect in the signal ratio, with a control signal flat, not every such curve was filed as active; the % refers to the signal ratio;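 further: cells stimulated with 9-cis-retinoic acid as agonist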); conditions: HEK293T RXRa-UAS-bla, beta-lactamase ratio, antagonist mode; measured here: W530 green channel, cytotoxicity proxy
Method in brief: (§1)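 Beta-lactamase reporter inhibition, read as CCF4 fluorescence ratio (ex 405, em 460/530 nm) after 2 h at RT. HEK293T UAS-bla cells, 2500/well, were stimulated with 9-cis-RA at 500 or 100 nM final alongside test compound for 18 h at 37 C.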

[14] = target: Retinoic acid receptor RXR-alpha (Homo sapiens) (UniProt P19793); experiment: as above; conditions: HEK293T RXRa-UAS-bla, beta-lactamase ratio, antagonist mode
Retinoic acid receptor RXR-alpha (Homo sapiens), sequence (P19793 whole entry, looked up): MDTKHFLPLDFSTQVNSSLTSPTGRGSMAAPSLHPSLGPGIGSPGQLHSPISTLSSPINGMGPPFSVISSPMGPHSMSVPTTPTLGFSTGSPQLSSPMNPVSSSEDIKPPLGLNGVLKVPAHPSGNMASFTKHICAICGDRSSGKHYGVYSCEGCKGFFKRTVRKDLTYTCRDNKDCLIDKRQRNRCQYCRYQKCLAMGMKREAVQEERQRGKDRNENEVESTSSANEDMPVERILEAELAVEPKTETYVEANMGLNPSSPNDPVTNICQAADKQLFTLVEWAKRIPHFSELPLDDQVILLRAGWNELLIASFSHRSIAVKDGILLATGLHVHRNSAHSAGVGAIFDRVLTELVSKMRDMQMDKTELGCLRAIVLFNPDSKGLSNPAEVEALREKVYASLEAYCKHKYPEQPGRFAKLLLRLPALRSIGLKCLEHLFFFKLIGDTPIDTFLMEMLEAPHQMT
Method in brief: as §1

[15] = qHTS assay for small molecule disruptors of the mitochondrial membrane potential - 5 hr assay (AID 651755; calls by dose curve; further: nearly all actives have a fitted effect of over 40% in size)
Method in brief: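 Seed HepG2 overnight, add compound, incubate 5 hr at 37C and 5% CO2, stain 30 min with Mito-MPS, then measure monomer (490/535 nm) and aggregate (540/590 nm) fluorescence.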

[16] = qHTS assay for environmental chemicals that activate the Aryl hydrocarbon Receptor (AhR) signaling pathway (AID 651777); conditions: 1A2-DRE human hepatoma cells, luciferase, 24 h; activation: stronger effect = higher value; further: nearly all actives have a fitted effect of over 15% in size
Method in brief: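 Concentration–response screening used 1,200 1A2-DRE cells per well, 24 hr compound exposure (37 C, 5% CO2), and One-Glo luminescence as the AhR-driven CYP1A2 reporter signal.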

[17] = target: Nuclear receptor subfamily 1 group I member 2 (Rattus norvegicus) (UniProt Q9R1A7); experiment: qHTS assay for small molecule activators of the rat pregnane X receptor (rPXR) signaling pathway (AID 651751; call rule not given here); conditions: rPXR reporter cells, luciferase (One-Glo), 24 h
Nuclear receptor subfamily 1 group I member 2 (Rattus norvegicus), sequence (Q9R1A7 whole entry, looked up): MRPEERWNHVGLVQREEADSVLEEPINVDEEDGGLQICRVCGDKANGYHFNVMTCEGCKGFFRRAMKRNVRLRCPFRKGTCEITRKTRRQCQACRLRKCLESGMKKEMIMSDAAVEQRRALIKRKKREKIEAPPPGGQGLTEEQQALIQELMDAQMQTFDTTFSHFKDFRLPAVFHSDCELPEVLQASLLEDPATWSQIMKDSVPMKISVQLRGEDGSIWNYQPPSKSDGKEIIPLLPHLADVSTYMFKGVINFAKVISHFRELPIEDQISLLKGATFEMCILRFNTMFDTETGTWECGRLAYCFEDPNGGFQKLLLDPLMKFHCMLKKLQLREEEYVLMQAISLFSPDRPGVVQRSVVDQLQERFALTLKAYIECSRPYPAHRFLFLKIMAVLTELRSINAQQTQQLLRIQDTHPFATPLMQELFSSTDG

[18] = Cell Viability - LYMP2-004 (AID 966); further: nearly all actives have a fitted effect of over 65% in size; further: potency means the concentration at half of the fitted maximal effect
Method in brief: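 AC50 values come from Hill modelling of concentration-dependent loss of intracellular ATP, measured by CellTiter-Glo luminescence. Human LYMP2-004 lymphoblastoid cells (2500/well) were exposed to compound for 24 h at 37 C.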

[19] = target: Thyroid hormone receptor beta (Homo sapiens) (UniProt P10828); experiment: qHTS assay for small molecule antagonists of thyroid hormone receptor beta signaling (AID 588547; active means well fitted inhibition curve with a large enough effect in the signal ratio, with a control signal flat, not every such curve was filed as active; the % refers to the signal ratio;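 further: cells stimulated with 0.4 nM T3 agonist during compound exposure; series mostly up to about 77 µM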); conditions: TR-UAS-bla HEK293, beta-lactamase ratio, antagonist mode, 18 h
Thyroid hormone receptor beta (Homo sapiens), sequence (P10828 whole entry, looked up): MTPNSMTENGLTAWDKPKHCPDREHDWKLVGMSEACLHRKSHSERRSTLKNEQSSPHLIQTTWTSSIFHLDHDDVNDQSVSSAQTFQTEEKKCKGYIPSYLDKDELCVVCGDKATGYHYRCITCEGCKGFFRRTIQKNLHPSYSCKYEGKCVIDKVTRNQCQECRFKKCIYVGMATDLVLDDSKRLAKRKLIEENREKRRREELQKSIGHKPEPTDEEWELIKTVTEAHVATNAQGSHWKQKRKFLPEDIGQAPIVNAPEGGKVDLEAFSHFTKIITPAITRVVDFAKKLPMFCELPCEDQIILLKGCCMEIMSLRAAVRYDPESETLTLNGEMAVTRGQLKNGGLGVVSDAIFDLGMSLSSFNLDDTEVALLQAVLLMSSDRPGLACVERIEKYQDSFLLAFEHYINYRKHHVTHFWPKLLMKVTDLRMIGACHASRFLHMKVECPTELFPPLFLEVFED
Method in brief: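 TR-UAS-bla GripTite HEK293 cells in 2% charcoal/dextran FBS medium were preincubated 4 h at 37 C, given compound (0.59 nM to 92 uM) plus 0.4 nM T3 (final) for 18 h, then CCF4 for 2 h at RT; Hill fit gave IC50.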

[20] = Cell Viability - LYMP2-005 (AID 967); further: series mostly up to about 92 µM
Method in brief: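 Luciferase-based ATP quantitation served as the viability measure in human lymphoblastoid LYMP2-005 cells exposed to test compounds for 24 h at 37 C in complete culture medium. Potency (AC50) was obtained by fitting concentration-response curves with the Hill equation.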

Row | Compound | Potency [1] | Potency [2] | Potency [3] | Potency [4] | Potency [5] | Potency [6] | Potency [7] | Potency [8] | Potency [9] | Potency [10] | Potency [11] | Potency [12] | max response [13] | max response [14] | Potency [15] | activation [16] | max response [17] | Potency [18] | activity change % (negative = inhibition) [19] | Potency [20]
1 | CC(=O)Nc1cccc(C)c1 | inactive | inactive | inactive | inactive | inactive | inactive | inactive | inactive | inactive | inactive | inactive | inactive | 1.11% | 1.56% (inactive) | inactive | 0.306% (inactive) | -0.307% (inactive) |  |  | 
2 | c1ccc2c(c1)ccc1ccccc12 | inactive | inactive | inactive | inactive | inactive | inactive | inactive | inactive | inactive | inactive | inactive | inactive | -0.251% | 9.87% (inactive) | inactive | 0.646% (inactive) and 0.0503% (inactive) | -1.82% (inactive) and 1.55% (inactive) | inactive | 0.286% (inactive) | 
3 | CC(C)COC(=O)COc1cc(Cl)c(Cl)cc1Cl | inactive | inactive | inactive | inactive | inactive | inactive | inactive | inactive | inactive | inactive | inactive | inactive | -2.2% | 8.47% (inactive) |  | 1.79% (inactive) | -2.47% (inactive) | inactive | 14.2% (inactive) | inactive
4 | OC1CCCCC1 | inactive | inactive | inactive | inactive | inactive | inactive | inactive | inactive | inactive | inactive | inactive | inactive | 10.1% | -3.43% (inactive) |  | -0.284% (inactive) | 1.53% (inactive) | inactive | 4.86% (inactive) | inactive
5 | c1cc2c3c(c1)ccc1cccc(c13)C2 | inactive | inactive | inactive | inactive |  | inactive | inactive | inactive | inactive | inactive | inactive | inactive | -1.55% | -11.6% (inactive) | inactive | -0.581% (inactive) | -0.774% (inactive) | inactive | -0.0299% (inactive) | inactive
6 | Oc1ccc(O)c2c(O)cccc12 |  | 50.1 µM (active) | inactive | inactive |  | 50.1 µM (active) |  |  |  |  | 50.1 µM (active) | 50.1 µM (active) | -12.8% | -1.49% (inactive) |  |  | 1.1% (inactive) | 50.1 µM (active) | -24.9% (inactive) | 
7 | O=C(O)/C=C/c1ccc(/C=C/C(=O)O)cc1 | inactive | inactive | inactive | inactive | inactive | inactive | inactive | inactive | inactive | inactive | inactive | inactive | -0.222% | 14.1% (inactive) | inactive | 0.407% (inactive) | 0.0892% (inactive) | inactive | 2.91% (inactive) | inactive
8 | C=Cc1cccc(C)c1 | inactive | inactive | inactive | inactive | inactive | inactive | inactive | inactive | inactive | inactive | inactive | inactive | -7.34% | -5.75% (inactive) | inactive | -0.0469% (inactive) | 3.54% (inactive) | inactive | -8.39% (inactive) | inactive
9 | C=C(C#N)C(=O)OCC | inactive | inactive | inactive | inactive | inactive | inactive | inactive | inactive |  | inactive |  | inactive | -6.72% | 9.58% (inactive) | inactive | -0.801% (inactive) | -1.42% (inactive) |  | 4.82% (inactive) | inactive
10 | Nc1ccc(-c2ccc(N)c(O)c2)cc1O |  |  | inactive | inactive |  |  |  | inactive | inactive | inactive |  |  | -41.6% | -12% (inactive) |  | -0.254% (inactive) | -1.46% (inactive) |  | -12.5% (inactive) | 
11 | CCCCC(CC)COC(=O)COc1ccc(Cl)cc1Cl (stereo not given) | inactive | inactive | inactive | inactive | inactive | inactive | inactive | inactive | inactive | inactive | inactive | inactive | 0.541% and -5.28% | 18.5% (inactive) and 4.05% (inactive) | inactive | 0.535% (inactive) and 1.47% (inactive) | -0.582% (inactive) and 1.82% (inactive) | inactive | -2.67% (inactive) and 4.45% (inactive) | 
12 | CCc1ccc(C(c2ccc(CC)cc2)C(Cl)Cl)cc1 | inactive | inactive | inactive | inactive | inactive | inactive | inactive | inactive | inactive | inactive | inactive | inactive | -4.78% | -8.97% (inactive) | inactive | -0.69% (inactive) | 1.82% (inactive) | inactive | 13.5% (inactive) | inactive
